Our source for the antigen binding call values is the emibetuzumab library of Makowski et al. (2022).

The other results are listed elsewhere or left out. How many sequences the whole screen found active is unknown.

B1: VH:VL chains; a variant is named by its letters at X, in order (parent)
chain 1: QVQLVQSGAEVKKPGASVKVSCKASGYTFTDYXMHWVRQAPGQGLEWMGXVNPNXXXTTYNQKFEGRVTMTTDTSTSTAYMELRSLRSDDTAVYYCARXNXLDXWGQGTTVTVSS
chain 2: DIQMTQSPSSLSASVGDRVTITCSVSSSVSSIYLHWYQQKPGKAPKLLIYSTSNLASGVPSRFSGSGSGTDFTLTISSLQPEDFATYYCQVYSGYPLTFGGGTKVEIK

The variants in this assay derive from B1. The experiment in a line: yeast display scFab, FACS + sequencing. To be noted: with MET. In outline:
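For FACS, yeast displaying a heavy-chain CDR mutant scFab library were labelled with 1 nM HGFR-Fc and anti-Myc (PBSB, 1% milk, 3 h, room temperature), and the top 50% antigen-positive cells were gated. Input and round-3 sorted populations were deep sequenced in two replicates. The binding call was positive for sequences occurring in both antigen-positive samples and negative for sequences occurring only in input.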
Take VKAGGDAV: the antigen binding call is “no binding”. The entry for SGREGDSA is “no binding”; for DGGGNVSD it is “no binding”; for DEGGTDWV it is “no binding”. Consider SAREGYSV, for which the antigen binding call is “no binding”.

With DEARNAGA, the antigen binding call is “no binding”. In the case of FRGRSSGV, the antigen binding call is “binds”. As for FRAGSSGV, the antigen binding call is given as “binds”. As for FRTRSSGV, the antigen binding call is “binds”. Take FRTADVGV: the antigen binding call is on record as “no binding”.

With FRGRGSGV, the antigen binding call is given as “binds”. As to VTKGGSSA, the antigen binding call is given as “no binding”. With SEKKADWA, the antigen binding call was “no binding”. VTTKSDVA: the antigen binding call is listed as “no binding”. As to VRTEDDVY, the antigen binding call is recorded as “no binding”. For the variant SEGRGSGV, the antigen binding call is “no binding”.

Consider FKGRGSGV, for which the antigen binding call is on record as “binds”.

As to VGGTSSSV, the antigen binding call is given as “no binding”. The entry for VRGTGDWD is “no binding”.

In the case of VRGTGSWD, the antigen binding call is recorded as “binds”. VRGEGSWD: the antigen binding call was “binds”. The entry for VRGTGSAD is “no binding”. The value for YTEGDDGV was “no binding”.

For YTGGDDWV, the antigen binding call is listed as “no binding”. For DEGTDYAA, the antigen binding call is “no binding”. Take FKTGDAWS: the antigen binding call was “no binding”. Consider FKGRGAGS, for which the antigen binding call was “binds”.

FKGRGDGS: the antigen binding call is given as “no binding”. Regarding FKGRGAWS, the antigen binding call is “binds”.

As to DATGGDGA, the antigen binding call is given as “no binding”.

Regarding YKGGSSAD, the antigen binding call is recorded as “binds”. Turning to DKGGSSLD, the antigen binding call is “no binding”. Consider YKGGSSLD, for which the antigen binding call is “binds”. The value for YEGTGSAD was “no binding”. Turning to YTGTSSAD, the antigen binding call was “no binding”.

As for DATGGSSA, the antigen binding call is given as “no binding”. Turning to YKRGDAWD, the antigen binding call was “binds”. With YKRAAVWD, the antigen binding call was “no binding”. The value for YKRGDAWA was “binds”. On to YTRGNAWA, for which the antigen binding call is “no binding”.

In the case of YRRGDFWA, the antigen binding call is reported as “no binding”. As for YKRGSAWD, the antigen binding call is listed as “binds”. Turning to VEGRGAVY, the antigen binding call is reported as “no binding”. The value for VKGTGVAY was “no binding”. The entry for VKGRGAAY is “binds”; for YKGRGAAY it is “binds”; for YAGETFGA it is “no binding”. The value for SETGGFVV was “no binding”; that for DGGENDVY was “no binding”; that for YRRKGSGY was “binds”. Take YTKEASGY: the antigen binding call is “no binding”. Consider ARTKGSGY, for which the antigen binding call is “no binding”. For YRKGGSGY, the antigen binding call is “binds”. Turning to FRGRGSSY, the antigen binding call is recorded as “binds”. With YRGRGSAY, the antigen binding call is “binds”. For FRGRGAAY, the antigen binding call is on record as “binds”. For the variant FRGRGSAY, the antigen binding call is reported as “binds”. As for YEGGADVF, the antigen binding call is reported as “no binding”. With DAGAADAV, the antigen binding call was “no binding”. On to DTGTGSWD, for which the antigen binding call was “no binding”. For the variant VTEGGDAA, the antigen binding call is “no binding”. As to FTRAGAAA, the antigen binding call is on record as “no binding”.

In the case of FTGRGAAA, the antigen binding call is reported as “binds”. Take FKGRGAAY: the antigen binding call is recorded as “binds”. Consider FTGRGAVA, for which the antigen binding call is recorded as “no binding”. The entry for SEARSDSV is “no binding”; for VKAGDAVY it is “no binding”. For the variant DRAGDDGY, the antigen binding call was “no binding”. The value for YRAGDSGY was “binds”; that for VRAGDSGY was “binds”; that for YTGTSDLA was “no binding”. Take FRGRGYGA: the antigen binding call is reported as “no binding”. As for FRGRGVGA, the antigen binding call is “binds”. For the variant FRGRGAGA, the antigen binding call is “binds”. The value for YRGRGVGA was “binds”; that for ARGGDDGA was “no binding”; that for ATGTGSGA was “no binding”. The entry for VRGKGSGA is “binds”; for VGGTGSGA it is “no binding”. For VAEKGSGA, the antigen binding call is recorded as “no binding”. In the case of VRGKGSLA, the antigen binding call is “binds”. As for VRGTGSGA, the antigen binding call is “binds”. The entry for VGGTSSGA is “no binding”. On to VKGKGDLA, for which the antigen binding call is “no binding”.

Consider VTGEDSLA, for which the antigen binding call is listed as “no binding”.

In the case of FERTSVWF chain 1 L45F, the antigen binding call was “no binding”. Consider SAGGDYVF, for which the antigen binding call was “no binding”. Take YTGEGDGV: the antigen binding call was “no binding”.

Consider YTTRGSWV, for which the antigen binding call is given as “no binding”. As for YRGRSAWV, the antigen binding call is “binds”. Consider YRGEGDAV, for which the antigen binding call is on record as “binds”. For YTGEGSWV, the antigen binding call is given as “binds”. With DREEGDAV, the antigen binding call is on record as “no binding”.

Turning to YRGEGDAA, the antigen binding call was “no binding”. The entry for YRGESAWV is “binds”; for VTKAASWV it is “no binding”. The entry for SEEASAVY is “no binding”. The value for DKTGDDGS was “no binding”; that for YRGEGAWV was “binds”.

For the variant YRGRSASS, the antigen binding call is reported as “binds”.

Take YRGAAASS: the antigen binding call was “binds”. For the variant YRGRDASA, the antigen binding call was “binds”.

As for YRGRDDLA, the antigen binding call is “no binding”.

On to YRGRDSSS, for which the antigen binding call is “binds”. On to VEGAAAGS, for which the antigen binding call is “no binding”. ATGEGDGV: the antigen binding call was “no binding”.
